Assay outcomes deposited in PubChem by National Center for Advancing Translational Sciences (NCATS).
TDP1 cell CPT – growth inhibition of DT40 Tdp1-/-;hTDP1 cells with camptothecin (screen for TDP1 inhibitors). chicken DT40 Tdp1-/-;hTDP1 cells + 20 nM CPT, ATP luminescence, 48 h. Potency, µM (top dose mostly 46.2 µM), for inactives: top-dose activity change, negative = growth inhibition, hits mostly inhibitors. 12% of 420,000 active; further: potency means the concentration at half of the fitted maximal effect; nearly all actives have a fitted effect of over 55% in size
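Chicken DT40 Tdp1-/- cells complemented with human TDP1, 400 cells/well, exposed to compounds plus 20 nM camptothecin for at least 48 h at 37 C; viability read as ATP content by CellTiter-Glo luminescence.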
DT40 TDP1 no CPT – qHTS for Inhibitors of human tyrosyl-DNA phosphodiesterase 1 (TDP1): qHTS in cells in absence of CPT; DT40 Tdp1-/- hTDP1 cells, no CPT, ATP luminescence, 48 h; Potency, µM (highest dose often 46.2 µM), for inactives: at the top dose activity change, negative = growth inhibition, usual class: inhibitors; 15% of 420,000 active; AID 686978, 2013; further: potency means the concentration at half of the fitted maximal effect; nearly all actives have a fitted effect of over 55% in size
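A cellular qHTS used chicken DT40 cells lacking endogenous Tdp1 but carrying stably transfected human TDP1. Compounds were applied without camptothecin, and cell growth kinetics were judged by ATP-dependent luminescence after ≥48 hr.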
HT1080-NT tox – kills 2HG-producing HT-1080-NT fibrosarcoma cells; HT-1080-NT fibrosarcoma viability, CellTiter-Glo ATP luminescence, 48 h; Potency, µM (titrated, usually from 46.1 µM), for the others: top-dose activity, negative = less viability, most hits filed as cytotoxic; 1.6% of 360,000 active; AID 686970;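 further: NT is the 2HG producing partner of a matched IDH1 knockdown line; potency means the concentration at half of the fitted maximal effect; 0% = DMSO-treated cells and -100% = media-only wells without cells; nearly all actives have a fitted effect of over 55% in size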
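Toxicity toward the 2HG-producing NT line was scored as %Activity, normalised to DMSO and no-cell wells, from CellTiter-Glo luminescence after 48 hours' treatment.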
IL1B secr inh – blocks inflammasome-driven IL-1 beta release; THP-1 LPS/ATP IL-1B secretion, AlphaLISA, 16 h; hits give low values; activity change, % at 57.5 µM; 4.7% of 360,000 active; AID 743279; in the data active means activity change below about -50%; inconclusive means mostly about -30% to -49%
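THP-1 cells pretreated 1 hr with compounds (up to 57.5 uM final), then stimulated with LPS (250 ng/mL final) plus ATP (1.25 mM final); secreted IL-1B measured by AlphaLISA after 16 hr, decreased signal indicating inhibition.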
HT1080 IDH1KD tx – kills HT-1080 cells with IDH1 knockdown; HT-1080 IDH1 knockdown viability, ATP luminescence, 48 h; Potency, µM (top dose mostly 46.1 µM), for inactives: at the top dose activity, negative = toxicity, usual class: cytotoxic; 2% of 360,000 active;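 further: potency means the concentration at half of the fitted maximal effect; 0% = DMSO wells and -100% = cell-free medium wells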
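Knockdown cells (IDH1KD HT-1080) received compounds 2 h after plating at 750 cells/well and were kept 48 h at 37 °C in 5% FBS RPMI. A CellTiter-Glo luminescence read gave % activity for curve fitting.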
* = called active by the depositor; u = inconclusive; x = not tested or not shown. Shown are actives, neighbours in structure and some others; about 19% of the full set was active somewhere. Unless noted, the call rests on the fitted dose curve; in most records, active means well fitted curve in the direction sought with a large enough effect; inconclusive means small, poorly fitted or top-dose-only effect, or another doubt; inactive means no such curve, though single readings can be large; an effect the other way counts as inactive or inconclusive. Unless noted, on the % scale 0 is the no-effect control and ±100 the full control effect.

SMILES	TDP1 cell CPT	DT40 TDP1 no CPT	HT1080-NT tox	IL1B secr inh	HT1080 IDH1KD tx
O=C(Nc1ccc2c(c1)N(C1CCCC1)C(=O)c1ccccc1S2)c1cccc(F)c1	u	18µM*	x	x	x
CCOC(=O)c1ccc(N2C(=O)Cc3cc(OCC)c(OCC)cc3C2c2ccccc2)cc1 (stereo unspecified)	15µM*	13µM*	x	x	x
CC(C)(C)OC(=O)N1CCC(c2c(C(=O)N3CCN(C(=O)c4ccco4)CC3)cnn2-c2ccc(F)cc2)CC1	-10%	11%	16%	5	6%
Cc1ccccc1C(=O)N1CCN=C1SCc1ccc([N+](=O)[O-])cc1	-26%	u	1%	-77*	-17%
COc1ccc(CNC(=O)Cn2nnc(-c3ccc(C(F)(F)F)cc3)n2)cc1	-14%	-18%	x	x	x
Cc1noc(C)c1S(=O)(=O)N1CCCC1C(=O)O (stereo unspecified)	-1%	-1%	19%	18	5%
CN1CCN(c2ncnc3c2ncn3[C@H]2CN(Cc3ccco3)C[C@@H](CO)O2)CC1	2%	-6%	7%	13	19%
O=C(NCc1cccc(C(F)(F)F)c1)c1ccc2c(c1)OCCO2	-19%	-25%	-5%	18	-26%
Cc1ccc(-c2nc3ccc(Cl)cn3c2Cc2cccc(Cl)c2)cc1	u	16µM*	u	3	u
Cc1oc2ncn(C)c(=O)c2c1C(=O)NCc1ccccc1	0%	-23%	x	x	x
CCOc1ccc(N(CC(=O)NCCSCc2ccco2)S(=O)(=O)c2ccc(C)cc2)cc1	18µM*	u	-23%	11	-19%
Cc1ccc(-c2nc3ccc(C)cn3c2Cc2cccc(F)c2)cc1	u	u	u	-24	u
CC(OCC(O)CN1CCN(S(=O)(=O)c2ccc(Cl)cc2)CC1)c1ccc(Cl)cc1 (stereo unspecified)	12µM*	10µM*	-10%	-23	-21%
CCN(CC)CCCN(Cc1cc2ccc(C)c(C)c2[nH]c1=O)C(=O)NC1CCCCC1	u	u	-90%	-52*	-110%
Cc1cccc2cc(/C=N/NC(=O)c3ccncc3)c(Cl)nc12	-3%	15%	8%	0	3%
Cc1cccc(NC(=O)c2ccc(S(=O)(=O)N3CCC(C)CC3)cc2)n1	u	16µM*	-1%	-12	u
Cc1ccccc1N1C(=O)C(Oc2ccc(Cl)cc2)C1CNCCCOC(C)C (stereo unspecified)	u	26µM*	16µM*	-91*	16µM*
COc1cccc(-c2cn3c(n2)sc2cc(C(=O)NCCC4=CCCCC4)ccc23)c1	13µM*	6.5µM*	x	x	x
CCc1c(C#N)c(SCc2c(C)noc2C)nc2c1C(=O)CC(C)(C)C2	26µM*	u	-27%	9	-12%
CCOC(COC(=O)c1ccccc1C(=O)O)c1ccccc1 (stereo unspecified)	0%	-6%	12%	15	4%
O=C(OC1CO[C@H]2O[C@@H]1[C@H](OC(=O)c1ccccc1)[C@H]2OC(=O)c1ccccc1)c1ccccc1 (stereo partly specified)	15%	-6%	4%	4	0%
O=[N+]([O-])c1ccc(-c2nc3ccc([N+](=O)[O-])cc3[nH]2)cc1	13µM*	9.2µM*	u	-91*	u
COc1ccc(C=NNC(=O)c2cc(C)oc2C)cc1O	u	16µM*	u	8	u
CCC(C)[C@H](NC(=O)N1CCN(c2cccc(C(F)(F)F)c2)CC1)C(=O)OC (stereo partly specified)	15µM*	21µM*	-7%	-1	-1%
CCOC(=O)[C@H]1[C@H]2COc3ccc(Br)cc3[C@@H]2N2C(=O)CN(Cc3ccc(F)cc3)C(=O)[C@@]12C	u	21µM*	5%	-13	1%
SMILES	TDP1 cell CPT	DT40 TDP1 no CPT	HT1080-NT tox	IL1B secr inh	HT1080 IDH1KD tx
Cc1cccc(C(=O)Nc2nnc(-c3ccco3)o2)c1	23µM*	10µM*	-17%	-3	-25%
COc1cc(/C(O)=C(\C#N)c2nc3ccccc3[nH]2)cc(OC)c1OC	u	13µM*	-1%	u	5%
Cc1ccc(S(=O)(=O)N2[C@H](c3cccc(Cl)c3)CC(=O)[C@@H]3CN(S(=O)(=O)c4ccccc4C)[C@H](c4ccc(Cl)cc4)C[C@@H]32)cc1	-12%	-10%	-2%	39	-21%
NC(Cc1ccc(Cl)cc1)c1csc(Nc2ccc(C(=O)c3ccccc3)cc2)n1 (stereo unspecified)	21µM*	21µM*	u	0	u
Cc1ccc(OCc2ccc(C#N)cc2)c(C(=O)c2cc(C#N)c(=O)n(C3CC3)c2)c1	-13%	-14%	-3%	9	5%
O=c1[nH]cccc1-c1nc2ccccc2n1Cc1ccccc1F	21µM*	29µM*	10%	3	3%
Cc1cccc(C(=O)Nc2cccc(C(=O)N/N=C/c3ccc4c(c3)OCO4)c2)c1	u	29µM*	18µM*	17	u
CCC(=O)N1CCCC1(C)C(=O)Nc1ccc2nc(C)ccc2c1 (stereo unspecified)	-17%	7%	14%	3	u
CC(=O)Nc1ccc(S(=O)(=O)N2CCC(NC(=O)C(Cc3ccccc3F)NC(C)=O)CC2)cc1 (stereo unspecified)	4%	-12%	0%	14	2%
O=C(NCc1ccc2c(c1)OCO2)c1ccc(C2SCC(=O)N2Cc2ccco2)cc1 (stereo unspecified)	u	u	2%	11	7%
CCc1ccccc1S(=O)(=O)Cc1ccc(C(=O)NCCc2ccc(C)cc2)o1	u	29µM*	x	x	x
NS(=O)(=O)c1ccc(S(=O)(=O)N2CCCC(c3ccccc3)C2)cc1 (stereo unspecified)	u	23µM*	-18%	3	-16%
COc1cc2cc(CN(CCCN3CCOCC3)C(=O)Nc3ccc(F)cc3)c(=O)[nH]c2cc1OC	-29%	u	-16%	-25	-11%
COC(=O)N1CCC2(CC1)CCN(c1ccccc1)CC2	-15%	u	x	x	x
CNC(=O)OCc1nc(SC2CCCCO2)n(C)c1COC(=O)NC (stereo unspecified)	u	-10%	8%	-1	0%
CN(Cc1nc(-c2ccccc2)no1)C1CCOCC1	-3%	7%	7%	9	9%
Cc1cccn2c(CNCC3(c4ccccc4)CCCC3)c(C(=O)N3CCOCC3)nc12	13µM*	10µM*	-23%	-6	-25%
Cc1cc(C)c2c(=O)[nH]c(SCc3ccc([N+](=O)[O-])cc3)nc2n1	3%	-23%	-4%	30	6%
